# HePTP inh: human HePTP phosphatase inhibition. P35236. recombinant HePTP phosphatase activity, OD absorbance. inhibition, % at 20 µM. 110,000 tested, 0.64% active. AID 521; in the data active means inhibition above about 50%;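 further: plate controls were vehicle for no effect and reference inhibitor for full effect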
# MT1-MMP txn act: activates MT1-MMP transcription; activation factor at 10 µM; 86,000 tested, 0.16% active; HT1080 MT1-MMP promoter luciferase reporter, luminescence, overnight; active compounds read high;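 active means activation factor of at least 2 for MT1-MMP transcription at 10 µM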
# Smad3 FoxH1 inh: blocks human Smad3 binding to FoxH1 peptide. P84022. TR-FRET Smad3/Dy647-FoxH1 peptide binding, europium anti-His. inhibition, % at 25 µM. 88,000 tested, 0.29% active. AID 630;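 active means compounds that reduce the energy-transfer binding signal between the protein and its labelled peptide by more than half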;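 further: 0% = Smad3 plus labelled peptide maximal FRET and 100% = peptide-only background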
# TNAP act mid DEA: activates human TNAP at intermediate phosphate acceptor concentration; P05186; purified TNAP, CDP-star luminescence, 100 mM DEA, 30 min; active compounds read high; scale: 0 levamisole-inhibited, 1 vehicle-only enzyme; activation factor at 20 µM; 64,000 tested, under 10 active; AID 813;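 active means activation factor of at least 2 at 20 µM, relative to controls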
# Target sequence (P05186 whole entry, looked up): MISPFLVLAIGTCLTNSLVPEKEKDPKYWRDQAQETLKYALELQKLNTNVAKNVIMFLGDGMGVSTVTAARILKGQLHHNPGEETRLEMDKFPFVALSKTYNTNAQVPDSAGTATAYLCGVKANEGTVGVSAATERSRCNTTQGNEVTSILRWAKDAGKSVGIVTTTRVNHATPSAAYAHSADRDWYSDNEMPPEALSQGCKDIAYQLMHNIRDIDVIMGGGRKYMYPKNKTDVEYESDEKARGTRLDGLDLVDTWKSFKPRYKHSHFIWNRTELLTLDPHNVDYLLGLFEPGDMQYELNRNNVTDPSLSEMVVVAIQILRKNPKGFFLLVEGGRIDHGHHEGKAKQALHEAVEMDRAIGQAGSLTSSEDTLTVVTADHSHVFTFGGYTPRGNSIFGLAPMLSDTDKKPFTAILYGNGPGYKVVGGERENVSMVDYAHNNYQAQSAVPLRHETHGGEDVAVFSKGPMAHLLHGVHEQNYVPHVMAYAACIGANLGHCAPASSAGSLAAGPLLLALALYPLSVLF
# Ec RNAP inh: inhibitors of Escherichia coli RNA polymerase; inhibition, %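 (tested at 10 µM)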; AID 559; E. coli RNA polymerase, fluorescence transcription assay; 62,000 tested, 0.2% active; in the data active means inhibition above about 20%;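 further: 0% = enzyme without compound and 100% = no enzyme blank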
# * marks the source's active call; other numbers are inactive results; · = no result given; ! = a repeat was not active; [ ] = remark or other dose. A selection: hits, their analogues and other compounds. The true share with any hit is near 0.8%.
SMILES,HePTP inh,MT1-MMP txn act,Smad3 FoxH1 inh,TNAP act mid DEA,Ec RNAP inh
O=C(CSc1nc2ccc([N+](=O)[O-])cc2s1)Nc1ccccc1[N+](=O)[O-],5,·,·,·,·
O=C(Cc1ccc(F)cc1F)Nc1cccc2ccccc12,3,·,·,·,·
O=C(C1Cc2ccccc2CN1S(=O)(=O)c1ccc(F)cc1)N1CCCCCC1 (centres undefined),10,1.1,77*[fluorescence artefact?],0.9,8
CCN(CC)c1ccc(/C=N/NC(=O)CSc2nc3ccccc3n2Cc2ccccc2)c(O)c1,-9,·,·,·,·
COc1ccc(-c2nc3ccccc3c(=O)o2)c(OC)c1,-8,·,·,·,·
O=C1NC(=O)N(c2ccccc2F)C(=O)/C1=C/c1ccc(I)o1,67*,·,·,·,·
O=[N+]([O-])c1ccc2c(c1)C1C=CCC1C(c1ccc(Cl)cc1)N2 (centres undefined),-4,·,·,·,·
COC(=O)c1c(NC(=O)CCc2ccccc2)sc2c1CCCC2,-20,·,·,·,·
COc1nc(Nc2ccc(C(C)=O)cc2)nc(OC)n1,3,1.1,·,1,36*
CC(=O)NC1=NC(=O)/C(=C\c2ccc(-c3ccccc3C(=O)O)o2)S1,51*,·,·,·,·
COCCN1C(=O)/C(=C2/C(=O)N(C)c3ccccc32)SC1=S,5,·,·,·,·
Cc1ccc(C23CC4CC(CC(C(=O)Nc5ccc(F)cc5F)(C4)C2)C3)cc1,72*,·,·,·,·
Cc1ccc(-c2ccccc2)n1-c1ccc(O)c(C(=O)O)c1,96*,·,·,·,·
CCCn1c(=O)c(C(=O)Nc2nnc(CC)s2)c(O)c2ccccc21,6,1.1,53*[fluorescence artefact?],0.9,1
CN(C)Cc1cc(C(C)(C)C)ccc1-c1ccc(C(C)(C)C)cc1CN(C)C,·,·,70*,·,·
Cc1ccc([N+](=O)[O-])cc1NC(=O)COc1ccc(Cl)cc1C,8,·,·,·,·
CCN(CC)CC[n+]1ccc2c(C)c3[nH]c4ccc(O)cc4c3c(C)c2c1,·,·,68*,·,·
COc1ccc(Nc2oc(-c3ccc(Cl)cc3)nc2C#N)cc1,·,2.2*,-2,·,·
CCOc1cccc(=[O+]CC)c2c(C)oc(C)c12,102*,·,·,·,·
N#Cc1cc2c(nc1SCc1ccc(Br)cc1)CCCC2,-4,·,·,·,·
COc1ccc(NC(=O)COc2ccc(C(C)(C)c3ccccc3)cc2)c(OC)c1,102*,·,·,·,·
COc1cc(/C=C2/SC(=S)NC2=O)ccc1OS(=O)(=O)c1ccccc1[N+](=O)[O-],59*,·,·,·,·
CCN(CC)c1c(-c2ccccc2)c2cc(C)ccc2[nH]c1=O,4,1.1,50*[fluorescence artefact?],0.8,1
O=C1C(=Cc2ccc(I)o2)C(=O)c2ccccc21,78*,·,·,·,·
O=C(N/N=C/c1cccs1)c1cc(C23CC4CC(CC(C4)C2)C3)[nH]n1,-1,·,·,·,·
SMILES,HePTP inh,MT1-MMP txn act,Smad3 FoxH1 inh,TNAP act mid DEA,Ec RNAP inh
Cc1onc(-c2ccccc2Cl)c1C(=O)N1CCN(c2ccccc2)CC1,2,1.1,6,0.9,-2
O=C(NCCO)c1ccc(Cl)cc1,·,·,58*,·,·
O=C1C(Cl)=C(N2CCCCC2)C(=O)N1c1ccccc1,-6,1.2,-4,1,8
COc1c(Cl)cc(Cl)cc1C1NC(=S)NC(C)=C1C(=O)Nc1ccccc1 (centres undefined),2,·,·,·,·
O=Cc1cn(-c2ccccc2)nc1-c1ccc2c(c1)OCCO2,·,2*,-15,·,·
COc1ccccc1NC(=O)c1cc2ccccc2o1,-5,2*,2,·,·
CCN1C(=O)/C(=C/c2c(NCCCn3ccnc3)nc3c(C)cccn3c2=O)SC1=S,-5,·,·,·,·
Cc1ccc(/C=C2\C=C(c3ccc(Cl)cc3)OC2=O)o1,82*,·,·,·,·
Clc1cc(Cl)c2nc(N3CCCCC3)sc2c1,5,2.1*,5,0.9,4
O=C1NC(=S)S/C1=C\c1ccccc1[N+](=O)[O-],93*,·,·,·,·
COC(=O)c1c(NC(=O)CCc2ccccc2)sc2c1CCC(C)C2 (centres undefined),-4,·,·,·,·
Cc1cc(C=NNC(=O)CC#N)c(C)n1-c1ccc(Cl)c(Cl)c1,7,·,·,·,·
O=C(/C=C/c1ccc([N+](=O)[O-])cc1)NC1CCCCC1,-2,·,·,·,·
CCc1ccc(S(=O)(=O)Nc2ccc(NC(C)=O)cc2)cc1,103*,·,·,·,·
Cc1ccc2[nH]c(=O)c(C(=O)/C=C\c3ccc(Br)cc3)c(-c3ccccc3)c2c1,-3,·,·,·,·
O=C(C1CN(S(=O)(=O)c2ccccc2)CCN1S(=O)(=O)c1ccccc1)N1CCCCCC1 (centres undefined),50*!,·,0,0.9,0
CCCC(C)C1C(C#N)=C(N)Oc2n[nH]c(-c3ccccc3)c21 (centres undefined),-15,·,·,·,·
O=C1C(Cl)=C(N2CCCCC2)C(=O)C(Cl)=C1/C=C/N1CCCCC1,102*,·,·,·,·
COc1ccc(CC(NC(C)=O)C(=O)NC2CCN(C(=O)Nc3ccc(Cl)cc3)CC2)cc1OC (centres undefined),·,1,79*,·,·
COc1c(Br)cc(Cl)cc1/C=C1\C(=O)NC(=S)N(c2ccc(C)cc2)C1=O,103*,·,·,·,·
O=C(Nc1cccc(NC(=O)c2ccccc2Cl)c1)c1ccc(-c2ccc(Br)cc2)o1,3,·,·,·,·
COc1ccc(CN(C(=O)c2ccco2)C2CC(C)N(C)CC2C)cc1 (centres undefined),102*!,1,1,0.9,10
COc1ccc(CC(=O)Nc2ccc(-c3nc4ccccc4o3)c(O)c2)cc1OC,89*,·,·,·,·
O=C(CC(=O)Nc1cccc(C(F)(F)F)c1)Nc1cccc(C(F)(F)F)c1,99*,·,·,·,·
N=C(N)c1ccc(N=Nc2c(O)ccc3c2[nH]c2ccccc23)cc1,·,·,102*,·,·
SMILES,HePTP inh,MT1-MMP txn act,Smad3 FoxH1 inh,TNAP act mid DEA,Ec RNAP inh
CCOC(=O)C1=C(C)NC2=C(C(=O)c3ccccc32)C1c1ccc(OC)cc1 (centres undefined),-2,·,·,·,·
Cc1cc(C)n2nc(Nc3ccccc3)cc2n1,6,2*,-5,0.8,12
O=C(CCC1CCCC1)N1CCN(C2CCCCC2)CC1,-13,·,·,·,·
O=C(CCC(=O)N/N=C/c1cc(Br)ccc1O)N/N=C\c1cc(Br)ccc1O,-1,·,·,·,·
COCCOC(=O)c1ccc(NC(=O)COc2cccc(C)c2C)cc1,9,·,·,·,·
COc1ccc(C(=S)N2CCCC2)c(OC)c1,94*,·,·,·,·
CC(=O)C1=C(C)Nc2cc(C(F)(F)F)ccc2S1,2,1,1,0.9,62*
C=CCN1C(=O)/C(=C\c2ccc(-c3cccc([N+](=O)[O-])c3)o2)C(=O)NC1=S,96*,·,·,·,·
Oc1ccc(N=Nc2ccc(Cl)cc2)c2cccnc12,6,·,·,·,·
C/C(N[O-])=C(\C)[N+]([O-])=[Cu].C/C(N[O-])=C(\C)[N+]([O-])=[Cu].CC(=N\[O-])/C(C)=N/[O-].CC(=N\[O-])/C(C)=N/[O-],·,·,49,·,·
O=C(CCSCCc1ccccn1)Nc1ccc(Cl)cn1,·,1,54*[fluorescence artefact?],·,·
Cc1cccn2c(=O)c(/C=C3\SC(=S)N(Cc4ccco4)C3=O)c(NCCCn3ccnc3)nc12,62*,·,·,·,·
Oc1c(Br)cc(/C=N/Nc2nnc3c(n2)[nH]c2ccccc23)c(Br)c1O,89*,·,·,·,·
O=C(O)c1cccc(-c2ccc(/C=N/Nc3ccc([N+](=O)[O-])cn3)o2)c1,102*,·,·,·,·
O=C1NC(=S)N/C1=C/c1ccc(OCc2cccc(C(=O)O)c2)cc1,103*,·,·,·,·
CCOC(=O)c1c(N)sc(C(=O)Nc2ccccc2OC)c1C,4,·,·,·,·

# Screens deposited in PubChem by several laboratories.
